Shown are actives, neighbours in structure and some others; about 1.3% of the full set was active somewhere.
LAP4-GFP MLPCN: modulators of TOR pathway LAP4-GFP in S. cerevisiae; S. cerevisiae LAP4-GFP multiplex, flow cytometry GFP, 3 h; median GFP as percent of DMSO wells; GFP response vs DMSO, % at 10 µM; hit rate 0.34% among 320,000;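 active = GFP response vs DMSO above a set limit, about the screen mean plus 3 SD, cut at about 150% in these data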
MEP2 TOR yeast: modulators of TOR pathway MEP2-GFP in S. cerevisiae; GFP response vs DMSO, % at 10 µM; AID 2016; S. cerevisiae MEP2-GFP strain, flow cytometry GFP, 3 h; 100% = DMSO control level; hit rate 0.51% among 330,000;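 active = GFP response versus DMSO above a set limit, roughly screen mean plus 3 SD, cut at about 180% in these data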;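 also: median GFP fluorescence of the barcode-gated MEP2-GFP cells per well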
CIT2 TOR yeast: yeast TOR pathway CIT2-GFP modulation; S. cerevisiae CIT2-GFP strain, flow cytometry, 3 h; 100 means same as DMSO wells; GFP response vs DMSO, % at 10 µM; hit rate 0.065% among 320,000; AID 2029;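 active = GFP response relative to DMSO above a set limit, near the screen mean plus 3 SD, cut at about 150% in these data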;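 also: ratio of well median GFP fluorescence to mean of DMSO wells on the plate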
Efflux pump mplx: blocks antifungal efflux pumps in multiplex yeast assay. S. cerevisiae Candida pump triplex, Nile Red efflux. AID 485275. hit rate 0.44% among 330,000. inhibition, % at 10 µM;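 active = plate passing quality check with inhibition over a set limit, or well fluorescence over plate mean plus 4 SD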;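 also: Nile Red retained in pooled yeast measured as flow cytometry median fluorescence; 0% = buffer negative control and 100% = Enniatin B positive control; higher means more Nile Red kept so more efflux inhibition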
RPL19A TOR yeast: modulators of TOR pathway RPL19A-GFP in S. cerevisiae; S. cerevisiae RPL19A-GFP strain, flow cytometry, 3 h; hits give low values; percent response vs DMSO, % at 10 µM; hit rate 0.3% among 330,000; AID 2025;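 active = percent response vs DMSO below 50%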;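 also: median channel GFP fluorescence of the barcoded RPL19A-GFP strain; ratio of sample median GFP to plate DMSO average so 100% = DMSO; lower means less RPL19A-GFP as with rapamycin TOR inhibition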
AGP1 TOR yeast: modulators of TOR pathway AGP1-GFP in S. cerevisiae; S. cerevisiae AGP1-GFP multiplex flow cytometry, 3 h; GFP as percent of DMSO wells; GFP response vs DMSO, % at 10 µM; hit rate 0.02% among 320,000;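 active = GFP response relative to DMSO above a set limit, near screen average plus 3 SD, cut at about 150% in these data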;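 also: median GFP channel fluorescence of the gated AGP1 strain per well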
Yeast cmpd fluor: flagged as fluorescent in efflux inhibitor counter-screen. shares compounds with Efflux pump mplx. S. cerevisiae AD/pABC3, compound fluorescence, flow cytometry. fluorescence ratio to DMSO, % at 10 µM. hit rate 4% among 1,700. AID 588517;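 active = fluorescence ratio to DMSO above its plate's cutoff, the plate mean ratio plus 5 SD, cut at about 210% in these data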;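 also: unstained yeast with no Nile Red so the signal is compound autofluorescence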
Mdr1 pump inh: blocks the Candida albicans Mdr1 efflux pump in yeast | hit rate 1% among 1,700 | shares compounds with Efflux pump mplx | inhibition, % at 10 µM | AID 588518 | S. cerevisiae AD/CaMDR1, Nile Red efflux, flow cytometry; in the data active = inhibition above about 26%;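 also: 0% = DMSO vehicle and 100% = reference inhibitor; higher means more Nile Red retained so more efflux inhibition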
Cdr2 pump inh: inhibitors of Candida albicans Cdr2 efflux pump. AID 588520. shares compounds with Efflux pump mplx. S. cerevisiae AD/CaCDR2, Nile Red retention, flow cytometry. Nile Red retention ratio vs DMSO, % at 10 µM. hit rate 4% among 1,700; in the data active = Nile Red retention ratio vs DMSO above about 190%;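 also: higher ratio means more blocking of Cdr2 efflux of the dye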
CaCdr1 efflux inh: Candida Cdr1 efflux pump inhibition. shares compounds with Efflux pump mplx. S. cerevisiae AD/CaCDR1, Nile Red efflux, flow cytometry. inhibition, % at 10 µM. hit rate 1% among 1,700. AID 588522;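 active = inhibition above the screen-wide mean plus twice its standard deviation, cut at about 32% in these data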
An asterisk follows results filed as active; · = not tested or not shown; + = active, no number.

SMILES	LAP4-GFP MLPCN	MEP2 TOR yeast	CIT2 TOR yeast	Efflux pump mplx	RPL19A TOR yeast	AGP1 TOR yeast	Yeast cmpd fluor	Mdr1 pump inh	Cdr2 pump inh	CaCdr1 efflux inh
COc1ccccc1NC(=O)C/C(C)=N/NC(=O)c1ccccn1	95	102	109	0	106	107	·	·	·	·
COc1cc(CNC(C)(C)CO)cc(Br)c1OCc1ccc(Cl)cc1	97	97	108	6.4*	110	104	104	0	108	0
COc1cc(/C=C/C(=O)OCC(=O)NC2CCS(=O)(=O)C2)ccc1OC(F)F (stereo not given)	110	105	101	0	103	109	·	·	·	·
NS(=O)(=O)c1ccc(CCNC(=O)c2cc(-c3ccccc3)nc3ccccc23)cc1	96	100	95	21*	105	99	108	0	94	0
CCc1nc2sc3ccccc3c(=O)c2c(=O)n1Cc1ccc(OC)cc1	110	90	98	0	99	101	·	·	·	·
CC(=O)Nc1ccc(NC(=O)Cc2ccc(F)cc2)cc1	106	108	101	1.1*	105	98	112	0	106	0
COc1cccc(NC(=O)NNC(=O)c2ccc3c(c2)NC(=O)C(C)(C)O3)c1	88	99	109	0	101	97	·	·	·	·
CCOC(=O)CNC(=O)c1cc(OC)cc(OC)c1	101	98	99	0	96	97	·	·	·	·
O=C1NC(=S)S/C1=C/c1ccc(OC(=O)c2ccco2)cc1	92	96	88	0	96	64	·	·	·	·
COc1ccccc1N1CCN(CC(=O)Nc2ccc(-n3cnnn3)cc2)CC1	97	102	92	0.9*	95	98	95	0	103	0
CCC(CC)NC(=O)C1CCN(c2ccc(S(=O)(=O)N3CCOCC3)cc2[N+](=O)[O-])CC1	100	97	100	0	99	100	·	·	·	·
CCOC(=O)c1c(C)[nH]c(C)c1C(=O)COC(=O)/C=C/c1ccc(Cl)cc1	107	106	86	8.3*	98	104	102	0	101	0
COc1cc(C(C(=O)NC(C)(C)C)N(C(=O)CNC(=O)c2cccs2)c2cccnc2)cc(OC)c1OC (stereo not given)	90	95	98	0	96	94	·	·	·	·
COc1cc(N2CCCC2)c(OC)cc1/C=C1/NC(=S)NC1=O	97	105	108	0.5*	99	98	289*	0	120	0
Cc1noc(C)c1COc1cccc(C(=O)N(C)Cc2nc3ccccc3c(=O)[nH]2)c1	104	110	96	0	100	102	·	·	·	·
O=C1NC(=S)S/C1=C\c1ccc(SCc2ccccc2)o1	129	113	103	4.5*	98	86	121	0	187*	0
O=C(CN1C(=O)CC(c2ccco2)Sc2ccccc21)NCc1ccc2c(c1)OCO2 (stereo not given)	104	108	101	9.8*	103	107	82	0	87	0
CCOC(=O)c1c(O)cc(C)cc1Nc1ccccc1	90	99	99	0	104	97	·	·	·	·
CC(C)c1ccc(OCC(=O)NC2CCCC2)cc1	104	99	98	9.2*	96	92	113	0	110	0
O=C(CCSc1ccc(Cl)cc1)Nc1cccnc1	100	107	104	0	109	106	·	·	·	·
O=C(C[n+]1cc(-c2ccc(Cl)c(Cl)c2)n2c1CCC2)OCc1ccccc1	99	103	105	6.4*	98	102	112	0	95	0
CCN(CC(=O)Nc1ccc2c(c1)OCCO2)C(=O)/C=C/c1ccc([N+](=O)[O-])cc1	113	98	93	0	98	103	·	·	·	·
